Experimental data reported in PubChem BioAssay (NCI).
This is part of a sample that, as a whole, favours compounds with a hit. Of some 79,000 tested, about 15% had one in any assay. Values without a mark were called inactive. Activity calls are given as the source filed them. Rule as the data show it: active = growth inhibition above about 70%; inactive = the rest.

Columns and labels:
[1] = NCI Yeast Anticancer Drug Screen. Data for the rad50 strain (AID 155);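 also: 0% = growth of vehicle-only cultures of the same strain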; details: S. cerevisiae rad50 strain growth inhibition; at 50.0 µM; stronger effect = higher value
How it was run: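 Yeast carrying a defined DNA repair defect were exposed to test compounds, and growth was compared with vehicle-treated controls to give percent inhibition.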

[2] = NCI Yeast Anticancer Drug Screen. Data for the mec2-1 strain (AID 157); details: S. cerevisiae mec2-1 strain, at 50.0 µM, stronger effect = higher value
How it was run: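 Each compound was tested on mec2-1 yeast, a strain altered in DNA damage repair or cell cycle control. Growth inhibition is reported relative to vehicle.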

[3] = NCI Yeast Anticancer Drug Screen. Data for the sgs1 mgt1 strain (AID 161);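 also: 0% = growth of cultures given vehicle only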; details: S. cerevisiae sgs1 mgt1 strain, at 50.0 µM, stronger effect = higher value
How it was run: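 Genetically altered yeast, compound exposure, growth inhibition relative to vehicle.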

[4] = NCI Yeast Anticancer Drug Screen. Data for the cln2 rad14 strain (AID 165);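 also: 0% = growth equal to vehicle treated cultures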; details: S. cerevisiae cln2 rad14 strain, at 50.0 µM, stronger effect = higher value
How it was run: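 Test compounds were added to cln2 rad14 yeast cultures; inhibition of growth was then determined by comparison with vehicle treatment.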

[5] = NCI Yeast Anticancer Drug Screen. Data for the bub3 strain (AID 167); details: S. cerevisiae bub3 mutant strain, at 50.0 µM, stronger effect = higher value
How it was run: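 Compounds were applied to a genetically altered yeast strain carrying a cell-cycle control defect. Growth inhibition was scored against vehicle-treated controls.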

[6] = NCI Yeast Anticancer Drug Screen. Data for the mlh1 rad18 strain (AID 175); details: S. cerevisiae mlh1 rad18 strain growth inhibition; at 50.0 µM; stronger effect = higher value
How it was run: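 Inhibition values reflect reduced growth of mutant yeast versus vehicle-treated controls following compound exposure; the mutations affect DNA damage repair.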

N#CC(C#N)=C(N)/C(C#N)=C/c1ccc2ccccc2n1
growth inhibition [1]: -0.25% | growth inhibition [2]: -11.2% | growth inhibition [3]: -5.75% | growth inhibition [4]: 12.8% | growth inhibition [5]: -5.45% | growth inhibition [6]: -12.2%

CC(C)=CC(=O)OC1C2C(C)=CC(=O)C(O)C2(C)C2C3(O)OCC24C(CC(=O)OC14)C(C)C3O (stereo unspecified)
growth inhibition [1]: 91.6% (active) | growth inhibition [2]: 92.4% (active) | growth inhibition [3]: 91.5% (active) | growth inhibition [4]: 91% (active) | growth inhibition [5]: 90.8% (active) | growth inhibition [6]: 91.2% (active)

CC(=O)OCCn1c(=O)sc2ccccc21
growth inhibition [1]: 3.1% | growth inhibition [2]: 13.8% | growth inhibition [3]: 3.2% | growth inhibition [4]: -8.35% | growth inhibition [5]: -10.7% | growth inhibition [6]: -1.4%

C=C(Cl)COc1ccc(-c2ccccc2)cc1
growth inhibition [1]: 28.4% | growth inhibition [2]: 6.9% | growth inhibition [3]: 16.5% | growth inhibition [4]: -2.7% | growth inhibition [5]: -8.55% | growth inhibition [6]: 1.2%

CCCCCCCCCCCC(=O)Nc1ccc(NC(C)=O)cc1
growth inhibition [1]: 8.25% | growth inhibition [2]: 25.1% | growth inhibition [3]: 22.6% | growth inhibition [4]: -14% | growth inhibition [5]: 24.9% | growth inhibition [6]: 23.9%

CSc1cc(Cl)c(C)cc1S(=O)(=O)n1cc[nH]c1=O
growth inhibition [1]: -2.4% | growth inhibition [2]: 1.4% | growth inhibition [3]: 3.35% | growth inhibition [4]: -0.05% | growth inhibition [5]: -3.75% | growth inhibition [6]: 17.1%

O=c1c2c(sc3ccccc13)NCN(CCc1ccccc1)C2
growth inhibition [1]: -10.7% | growth inhibition [2]: -4.15% | growth inhibition [3]: 20.9% | growth inhibition [4]: 3.2% | growth inhibition [5]: 19.1% | growth inhibition [6]: 12.2%

Cc1ccc(NC2C=C(c3ccccc3)Oc3ccccc32)c(C)c1 (stereo unspecified)
growth inhibition [1]: 20.1% | growth inhibition [2]: -3.7% | growth inhibition [3]: 20.9% | growth inhibition [4]: -3.25% | growth inhibition [5]: 14.1% | growth inhibition [6]: 8.45%

CN(CC(=O)O)c1ncc2c(n1)-c1ccccc1SC2
growth inhibition [1]: 20.5% | growth inhibition [2]: 4.95% | growth inhibition [3]: 5.15% | growth inhibition [4]: 10.3% | growth inhibition [5]: -14.3% | growth inhibition [6]: -6.3%

Cn1cnc([N+](=O)[O-])c1C(=O)NCc1ccccc1
growth inhibition [1]: -2.5% | growth inhibition [2]: 9.1% | growth inhibition [3]: 5.15% | growth inhibition [4]: -20.8% | growth inhibition [5]: -7.35% | growth inhibition [6]: -9.05%

CCOC(=O)c1cn(C)c2c1C(=O)C(C(=O)OCC)CC(=O)N2 (stereo unspecified)
growth inhibition [1]: -4.55% | growth inhibition [2]: -4.15% | growth inhibition [3]: -11.6% | growth inhibition [4]: -53.6% | growth inhibition [5]: -6.4% | growth inhibition [6]: -8.25%

CCc1ccc(C(C)=O)cc1
growth inhibition [1]: 7.05% | growth inhibition [2]: 41.5% | growth inhibition [3]: 34.8% | growth inhibition [4]: 3.5% | growth inhibition [5]: -9.7% | growth inhibition [6]: 52.6%

CC(=O)Nc1ccc(F)c(F)c1
growth inhibition [1]: 17.8% | growth inhibition [2]: -16.7% | growth inhibition [3]: 3.2% | growth inhibition [4]: -3.95% | growth inhibition [5]: -3.35% | growth inhibition [6]: 30.8%

C[N+]1(C(CO)Cc2c[nH]c3ccccc23)Cc2ccccc2C1 (stereo unspecified)
growth inhibition [1]: 10.6% | growth inhibition [2]: 14.6% | growth inhibition [3]: -19.1% | growth inhibition [4]: -8.35% | growth inhibition [5]: -65.5% | growth inhibition [6]: -5.7%

CSc1nc(C)cc(Nc2ccc(O)c(CN3CCOCC3)c2)n1
growth inhibition [1]: 6.1% | growth inhibition [2]: -3.25% | growth inhibition [3]: -22% | growth inhibition [4]: -33.1% | growth inhibition [5]: -52% | growth inhibition [6]: 9.4%

CC(=O)c1c[nH]c(=O)c2cc3c(cc12)OCO3
growth inhibition [1]: -42.8% | growth inhibition [2]: -14.1% | growth inhibition [3]: -7.85% | growth inhibition [4]: -10.4% | growth inhibition [5]: 12.8% | growth inhibition [6]: -8.3%

CN=C1Nc2ccc(Cl)cc2C(c2ccccc2)=NN1C
growth inhibition [1]: 10% | growth inhibition [2]: -19.4% | growth inhibition [3]: 2.9% | growth inhibition [4]: 11.3% | growth inhibition [5]: 6.85% | growth inhibition [6]: -12.6%

c1ccc2c(c1)[nH]c1ccccc12
growth inhibition [1]: -30.9% | growth inhibition [2]: -15.9% | growth inhibition [3]: 1.65% | growth inhibition [4]: -3.05% | growth inhibition [5]: -5.5% | growth inhibition [6]: 7.05%

CC(=O)C1CCC2C3C=C(C)C4=CC(=O)CCC4(C)C3(F)C(=O)CC12C (stereo unspecified)
growth inhibition [1]: 13.8% | growth inhibition [2]: -12.2% | growth inhibition [3]: 6% | growth inhibition [4]: -13.1% | growth inhibition [5]: 14.2% | growth inhibition [6]: 15.9%

C[n+]1c(/C=C/c2ccc3c(c2)OCO3)ccc2ccccc21
growth inhibition [1]: 1.55% | growth inhibition [2]: -0.2% | growth inhibition [3]: 22% | growth inhibition [4]: 6% | growth inhibition [5]: 14.1% | growth inhibition [6]: 14.2%

C1C2CC3CC1CC(c1nn4c(C56CC7CC(CC(C7)C5)C6)nnc4s1)(C2)C3
growth inhibition [1]: -20.4% | growth inhibition [2]: -12.8% | growth inhibition [3]: -9.1% | growth inhibition [4]: 11.2% | growth inhibition [5]: -12.4% | growth inhibition [6]: -17.9%

CCCCOC(=O)c1ccccc1
growth inhibition [1]: -7% | growth inhibition [2]: 13.7% | growth inhibition [3]: -10.2% | growth inhibition [4]: -2.8% | growth inhibition [5]: -1.4% | growth inhibition [6]: 18.1%

CC1=CC[C@H]2C(C)=CC[C@@H](C(C)C)[C@@H]2C1
growth inhibition [1]: 10.4% | growth inhibition [2]: 6.05% | growth inhibition [3]: 24.2% | growth inhibition [4]: 21.6% | growth inhibition [5]: 13.1% | growth inhibition [6]: 17.4%

CSc1ccc2c(=O)c(C(=O)O)c[nH]c2c1
growth inhibition [1]: -0.05% | growth inhibition [2]: 15.7% | growth inhibition [3]: 5.25% | growth inhibition [4]: 1.75% | growth inhibition [5]: 10.3% | growth inhibition [6]: 5.85%

[O-]c1c[n+](-c2ccc3c(c2)OCO3)no1
growth inhibition [1]: 3.2% | growth inhibition [2]: -3.25% | growth inhibition [3]: -0.25% | growth inhibition [4]: -16.4% | growth inhibition [5]: 7.3% | growth inhibition [6]: 13.7%

C=CCCCOC(C)=O
growth inhibition [1]: 5.1% | growth inhibition [2]: -10.9% | growth inhibition [3]: 12.5% | growth inhibition [4]: 4% | growth inhibition [5]: 11.9% | growth inhibition [6]: 1.8%

O=c1[nH]c2cc(Cl)ccc2nc1/C=C(\O)c1cccc(O)c1
growth inhibition [1]: -3.45% | growth inhibition [2]: -5.05% | growth inhibition [3]: -8.45% | growth inhibition [4]: -4.35% | growth inhibition [5]: -4.45% | growth inhibition [6]: 10.2%

CCOC(=O)C(/C(=N\NC(=O)OC)C(=O)Nc1cc(OC)ccc1OC)c1cnc2ccccc2n1 (stereo unspecified)
growth inhibition [1]: -6.15% | growth inhibition [2]: -2.75% | growth inhibition [3]: -45.4% | growth inhibition [4]: 18.8% | growth inhibition [5]: 15.4% | growth inhibition [6]: 0.7%

COc1cc2c(cc1Oc1c(O)c(OC)cc3c1C(C)N(C)CC3)C(C)N(C)CC2 (stereo unspecified)
growth inhibition [1]: 37.5% | growth inhibition [2]: -8.1% | growth inhibition [3]: 2.4% | growth inhibition [4]: 0.8% | growth inhibition [5]: 2.5% | growth inhibition [6]: 14.9%

COc1ccccc1Nc1nc(N)nc(N)c1N=O
growth inhibition [1]: 11.4% | growth inhibition [2]: -36.1% | growth inhibition [3]: -16.2% | growth inhibition [4]: -27.7% | growth inhibition [5]: -34.6% | growth inhibition [6]: -56.1%

Ic1ccccn1
growth inhibition [1]: 15.3% | growth inhibition [2]: -11.3% | growth inhibition [3]: -9.05% | growth inhibition [4]: -29.8% | growth inhibition [5]: -8.15% | growth inhibition [6]: -1.2%

Nc1nc(-c2ccccc2)nc2nc[nH]c12
growth inhibition [1]: 8.75% | growth inhibition [2]: -3.9% | growth inhibition [3]: -20.3% | growth inhibition [4]: -2.2% | growth inhibition [5]: 0.85% | growth inhibition [6]: 5.85%

N#[N+]c1ccc(Nc2ccccc2)cc1
growth inhibition [1]: -8.2% | growth inhibition [2]: 9.55% | growth inhibition [3]: -20.1% | growth inhibition [4]: 12.3% | growth inhibition [5]: -10.8% | growth inhibition [6]: -4.25%

Clc1nc(N2CCCCC2)c2[nH]cnc2n1
growth inhibition [1]: -35.2% | growth inhibition [2]: -6.2% | growth inhibition [3]: 6.75% | growth inhibition [4]: -9.8% | growth inhibition [5]: -1.6% | growth inhibition [6]: -0.9%

CCN(CC)C(=S)SCCC(N)=O
growth inhibition [1]: -12.4% | growth inhibition [2]: -13.8% | growth inhibition [3]: -2.8% | growth inhibition [4]: 9.15% | growth inhibition [5]: -1.25% | growth inhibition [6]: -0.65%

O=C(NC(Cc1ccccc1)C(=O)O)c1ccccc1 (stereo unspecified)
growth inhibition [1]: 4% | growth inhibition [2]: 4.9% | growth inhibition [3]: 24.1% | growth inhibition [4]: -1.6% | growth inhibition [5]: 6.7% | growth inhibition [6]: 1.55%

O=C(O)C1OCOC2C(CO)OCOC12 (stereo unspecified)
growth inhibition [1]: 11.8% | growth inhibition [2]: -5.35% | growth inhibition [3]: 17% | growth inhibition [4]: -29.9% | growth inhibition [5]: -3.6% | growth inhibition [6]: 11.1%

O=C1c2c(-c3ccccc3)ccc(-c3ccccc3)c2C(=O)c2c(-c3ccccc3)ccc(-c3ccccc3)c21
growth inhibition [1]: -4.4% | growth inhibition [2]: -3.4% | growth inhibition [3]: 2.3% | growth inhibition [4]: -6.8% | growth inhibition [5]: -2.6% | growth inhibition [6]: -13.6%

Cc1nnnn1[C@H]1C(C#N)CC2[C@@H]3CCC4=Cc5nnnn5CC[C@]4(C)C3CC[C@@]21C (stereo partly specified)
growth inhibition [1]: 23.3% | growth inhibition [2]: 27.4% | growth inhibition [3]: 23% | growth inhibition [4]: 16.6% | growth inhibition [5]: 13.2% | growth inhibition [6]: 25.2%

CC1(C)CC(=O)C2=C(C1)NC(SSC1=C(C#N)C(c3ccc(F)cc3)C3=C(CC(C)(C)CC3=O)N1)=C(C#N)C2c1ccc(F)cc1 (stereo unspecified)
growth inhibition [1]: -22.4% | growth inhibition [2]: -12.8% | growth inhibition [3]: -12.4% | growth inhibition [4]: 55.5% | growth inhibition [5]: -26.2% | growth inhibition [6]: -25.8%

CCN(CC)C1CCC(C2c3cc4c(cc3OC(N3CCOCC3)C2C)OCO4)CC1 (stereo unspecified)
growth inhibition [1]: -11.1% | growth inhibition [2]: -18.4% | growth inhibition [3]: -22.8% | growth inhibition [4]: -63% | growth inhibition [5]: 7.95% | growth inhibition [6]: -22.4%
